# Compounds with a hit are over-represented: about 3.4% of the library has one in this group of screens.
# FBW7 act = human FBW7 E3 ligase activation, primary screen; Q969H0; AlphaScreen FBW7–phospho-cyclin E peptide binding, activator screen; normalized activity (activation), % at 26.1 µM; actives 0.13% (n = 650,000); AID 1259310; in the data active = normalized activity above about 1.9%;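 also: purified mutant Fbw7 with reduced substrate affinity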
# GPR151 ag = human GPR151 activation; Q8TDV0; activation, % at 11.2 µM; PathHunter beta-arrestin GPR151 cells, luminescence; actives 1% (n = 650,000); in the data active = activation above about 4.9%;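 also: 0% = median of compound wells and 100% = cells with positive control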
# Target sequence (Q8TDV0 whole entry, looked up): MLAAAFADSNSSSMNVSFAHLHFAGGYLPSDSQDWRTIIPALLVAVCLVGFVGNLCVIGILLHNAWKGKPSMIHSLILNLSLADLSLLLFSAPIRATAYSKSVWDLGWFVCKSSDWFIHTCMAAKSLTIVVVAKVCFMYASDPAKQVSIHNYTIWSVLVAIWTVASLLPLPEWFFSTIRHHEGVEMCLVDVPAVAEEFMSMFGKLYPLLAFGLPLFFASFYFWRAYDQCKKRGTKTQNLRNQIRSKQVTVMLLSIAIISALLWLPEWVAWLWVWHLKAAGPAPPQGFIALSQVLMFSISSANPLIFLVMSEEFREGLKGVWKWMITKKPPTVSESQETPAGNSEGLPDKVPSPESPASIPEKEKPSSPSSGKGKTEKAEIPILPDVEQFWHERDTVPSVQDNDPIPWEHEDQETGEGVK
# TEAD-YAP block = TEAD-YAP interaction inhibition. HEK-TIYL cells, TEAD-Gal4/YAP UAS-luciferase luminescence. inhibition, % at 9.12 µM. actives 1.4% (n = 640,000). AID 1259422; in the data active = inhibition above about 32%;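 also: 0% = median of test compound wells and 100% = reference inhibitor wells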
# MITF primary = inhibitors of human MITF; O75030; AlphaScreen MITF homodimerization, bead proximity signal; inhibition, % at 2.6 µM; actives 0.91% (n = 650,000); in the data active = inhibition above about 50%;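 also: 0% = vehicle wells with protein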
# GPR151 conf act = human GPR151 activation, confirmation screen; shares compounds with GPR151 ag; GPR151 PathHunter beta-arrestin cells, luminescence, 90 min; % of EA-reagent control over plate median; activation, % at 11.2 µM; 6,700 tested, under 10 active;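 active = mean percent activation across replicates above the confirmation screen cutoff of 4.91%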
# GPR119 counter = GPR119 activation, counter-screen for GPR151 activators. GPR119 PathHunter beta-arrestin cells, luminescence, 90 min; 0 = compound-well median, 100 = enzyme-acceptor control. shares compounds with GPR151 ag. actives 0.3% (n = 6,700). activation, % at 11.2 µM;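 active = mean percent activation in the counterscreen above 29.09%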;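 also: counterscreen on off-target GPR119 to flag nonselective hits from the GPR151 activator screen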
# * = called active by the depositor; x = no result shown.
SMILES,FBW7 act,GPR151 ag,TEAD-YAP block,MITF primary,GPR151 conf act,GPR119 counter
CCCCc1nnc(SCC(=O)NC(C)(C)C)n1C,0,-1,0,-5,x,x
COc1ccc(Cl)cc1C(=O)NNC(=O)CN(C)S(=O)(=O)c1ccc(Cl)cc1,0,2,4,11,x,x
CC1CN(CC(O)COCCOc2ccc(Br)cc2)CC(C)O1 (centres undefined),0,1,11,-2,x,x
N#Cc1c(C(F)(F)F)cc(-c2cccs2)nc1SC1CC(=O)N(c2ccccc2)C1=O (centres undefined),1,5.1*,0,-3,0,7
CC(C)C(=O)NCc1ccc2[nH]c3c(c2c1)CCCC3,0,-2,4,16,x,x
COc1ccccc1NC(=O)CSc1nc2ccsc2c(=O)n1CCCC(=O)NCCc1ccccc1,0,0,3,-3,x,x
COCCNC(=O)C1CC(c2ccc(OC)c(OC)c2)=NO1 (centres undefined),0,0,-2,-9,x,x
COC(=O)c1ccccc1NC(=O)CSc1nnc(-c2ccco2)o1,0,8.3*,-14,-6,1,10
O=C(c1ccc2c(=O)n(CCc3ccccc3)c(=S)[nH]c2c1)N1CCN(c2ccccc2)CC1,0,6.3*,-2,-4,0,13
O=C1c2cccc([N+](=O)[O-])c2C(=O)N1Cc1ccco1,0,5.2*,7,14,-1,-12
COc1cccc(NS(=O)(=O)c2ccc(Oc3ccccc3OC)cc2)c1,0,-1,6,-2,x,x
c1nc(NC2CC2)c2[nH]c(N3CCOCC3)nc2n1,0,5.0*,4,9,-1,1
CC(=O)Nc1ccc(Nc2nc(-c3ccc(C(=O)NC4CC4)cc3)nc3nc[nH]c23)cc1,0,7.8*,-7,-2,2,-11
O=C(N/N=C/c1ccccc1O)c1ccc(F)cc1,0,0,-34,27,x,x
CCN1CCN(S(=O)(=O)c2ccc3c(c2)SC(C)CN3C(C)=O)CC1 (centres undefined),0,6.1*,6,-3,0,-2
CC(C)=NNC(=O)c1ccc(Cl)cc1,0,12*,-34,7,0,2
CC(=O)N1CCc2ccc(S(=O)(=O)N3CCCc4ccccc43)cc21,0,6.7*,54*,5,0,2
O=C(c1ccccc1NS(=O)(=O)c1ccc(Br)s1)N1CCCC1,0,5.0*,2,15,-1,-7
CN(C)CCCN(C)CCCN(C)CCCNC(=O)/C=N\O,0,0,7,-127,x,x
O=C(NCc1cccc(C(F)(F)F)c1)c1cccc(NCCCN2CCCC2=O)n1,0,2,11,3,x,x
COc1ccc2cc(/C=N/Nc3ccccn3)c(Cl)nc2c1,1,12*,-3,3,0,-5
C=CCNC(=S)NNC(=O)COc1ccc2cc(Br)ccc2c1,0,9.7*,-74,-10,0,-4
CCc1nc2ccc(-c3ccc4nc(CC)oc(=O)c4c3)cc2c(=O)o1,0,8.8*,-1,14,0,6
COc1ccc(OCC(=O)O/N=C(\N)c2ccc(OC)c(OC)c2)cc1,0,8.2*,7,-9,0,10
CCc1cccc(NC(=O)N[C@H]2C[C@H]3C(=O)N[C@H](CO)C(=O)N3C2)c1,0,-1,6,8,x,x
SMILES,FBW7 act,GPR151 ag,TEAD-YAP block,MITF primary,GPR151 conf act,GPR119 counter
Cc1ccc(OCCOc2ccc(/C=C3/C(=N)N4N=C(C(C)C)SC4=NC3=O)cc2)cc1C,0,-1,-4,15,x,x
COc1ccc(-c2nnc3n2N=C(c2cccc(OC)c2)CS3)cc1,0,-1,4,-11,x,x
O=S(=O)(c1ccc2[nH]c3nc(SCc4cccc(Br)c4)nnc3c2c1)N1CCOCC1,0,2,1,1,x,x
CCOC(CNc1nc(OC)cc(OC)n1)(OCC)c1ccccn1,0,5.0*,1,-4,1,5
CC1CCN(C2CCN(Cc3cccc([N+](=O)[O-])c3)CC2)CC1,0,0,-7,18,x,x
CC(=O)c1cccc(NC(=O)/C(=C/c2ccccc2)NC(=O)c2ccccc2)c1,0,1,-5,-2,x,x
CSc1cccc(NC(=O)CCC(=O)N2CCSc3ccccc32)c1,0,17*,-1,3,0,-7
COc1ccccc1OC1OC2COC(c3ccco3)OC2C(O)C1NC(C)=O (centres undefined),0,15*,-2,-2,1,5
O=c1/c(=C\c2ccccc2)sc2nc3ccccc3n12,0,1,-18,-4,x,x
C/C(=N/O)c1ccc(NC2=C(N3CCCC3)C(=O)c3ccccc3C2=O)cc1,-1,5.9*,9,-2,0,4
Cc1ccc(-c2noc(CCC(=O)NC3CCCC3)n2)cc1,1,-2,-1,31,x,x
COc1ccc(-c2noc(CNC(=O)Cc3ccc(OC)c(OC)c3)n2)cc1,1,5.1*,7,6,-1,-15
CC(C)(C)C1CCc2c(sc3nc(Cc4ccccc4)[nH]c(=O)c23)C1 (centres undefined),0,0,-1,4,x,x
C=CCNC(=O)C(=O)N/N=C/c1ccccc1Cl,0,-1,0,-27,x,x
C[C@H](Nc1ccc(C(F)(F)F)cc1[N+](=O)[O-])C(=O)OCC(=O)NC1CCCCC1,0,-1,-11,14,x,x
O=C(CCC(=O)Nc1cccc(Cl)c1)Nc1cccc(Cl)c1,0,-1,-4,-11,x,x
COc1ccc(CCNC(=O)c2csc(-c3ccc(C(=O)N4CCN(C)CC4)cc3)n2)cc1,0,1,20,9,x,x
CCCCCSc1nnc2c(n1)OC(c1ccc(C)o1)Nc1ccccc1-2 (centres undefined),0,0,-2,3,x,x
Fc1ccc(OCc2nn3c(-c4ccncc4)nnc3s2)cc1,-1,6.1*,7,3,0,-6
O=C(CCc1nnc(C2(c3ccc(Cl)cc3)CCC2)o1)NCCCc1cccnc1,0,-1,-18,-5,x,x

# Assay outcomes deposited in PubChem by The Scripps Research Institute Molecular Screening Center.
